Compound activity: PubChem BioAssay, National Center for Advancing Translational Sciences (NCATS)
TDP1 cell noCPT: qHTS for Inhibitors of human tyrosyl-DNA phosphodiesterase 1 (TDP1): qHTS in cells in absence of CPT; DT40 Tdp1-/- hTDP1 cells, no CPT, ATP luminescence, 48 h; Potency, µM (series often up to 46.2 µM), inactives show at the top dose activity change, negative = growth inhibition, most hits filed as inhibitors; hit rate 15% among 420,000; further: potency means the concentration at half of the fitted maximal effect; on the % scale 0 is the no-effect control and ±100 the full control effect; nearly all actives have a fitted effect of over 55% in size
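Camptothecin absent (DMSO only). Human TDP1-complemented DT40 knockout cells, 400 cells/well, 37 °C for minimum 48 hr; ATP measured via CellTiter-Glo, 30 min dark incubation, luminescence.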
HepG2 tox: HepG2 cytotoxicity, counter-screen for TGF-b inhibitors | Potency, µM (top dose mostly 46.1 µM), without a hit: at the top dose activity change, negative = cytotoxicity, most hits filed as cytotoxic | AID 588856 | hit rate 0.76% among 410,000 | HepG2 CAGA-GFP viability, ATP luminescence, 18 h; further: potency means the concentration at half of the fitted maximal effect
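CellTiter-Glo luminescence gave cytotoxicity after 18 hours at 37 degrees C. The cells were HepG2 CAGA-GFP in 1% FBS DMEM, stimulated with 500 pg/mL TGF-beta after compound addition. %Activity was normalised to no-cell wells (complete cell-killing) and DMSO (no toxicity), and curves were fitted and classified.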
S-ASM inh: inhibitors of human secretory acid sphingomyelinase | AID 504937 | hit rate 0.006% among 340,000 | P17405 | Potency, µM (series often up to 57.5 µM), without a hit: at the top dose activity change, negative = inhibition, hits mostly inhibitors | placental ASM, HMU-PC fluorogenic substrate, 60 min; further: potency means the concentration at half of the fitted maximal effect
Target sequence (P17405 47-631 limits assumed): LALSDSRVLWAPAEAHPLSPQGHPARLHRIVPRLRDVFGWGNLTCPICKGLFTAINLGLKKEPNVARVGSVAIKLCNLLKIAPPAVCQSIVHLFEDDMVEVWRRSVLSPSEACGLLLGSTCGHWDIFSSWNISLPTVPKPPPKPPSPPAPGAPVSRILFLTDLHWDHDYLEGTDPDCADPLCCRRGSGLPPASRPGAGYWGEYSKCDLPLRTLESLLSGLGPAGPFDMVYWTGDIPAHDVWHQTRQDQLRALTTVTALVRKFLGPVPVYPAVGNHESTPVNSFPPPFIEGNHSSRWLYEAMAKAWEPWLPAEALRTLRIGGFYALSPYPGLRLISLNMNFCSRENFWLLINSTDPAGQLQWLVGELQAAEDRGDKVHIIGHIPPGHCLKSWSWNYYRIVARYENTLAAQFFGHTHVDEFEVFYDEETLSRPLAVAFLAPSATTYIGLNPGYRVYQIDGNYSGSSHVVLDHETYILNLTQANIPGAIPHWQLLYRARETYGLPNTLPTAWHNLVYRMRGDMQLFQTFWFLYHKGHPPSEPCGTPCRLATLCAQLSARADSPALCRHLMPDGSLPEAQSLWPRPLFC
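Steps: dispense placental human ASM, pin compound, wait 10 min at room temperature, add HMU-PC0 substrate at 9 uM final, incubate 60 min at 37 °C, add stop solution raising pH to 10, read fluorescence.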
IL-1B inflam inh: blocks inflammasome-driven IL-1 beta release | THP-1 LPS/ATP IL-1B secretion, AlphaLISA, 16 h; hits give low values | activity change, % at 57.5 µM | hit rate 4.7% among 360,000; in the data active means activity change below about -50%; inconclusive means mostly about -30% to -49%; further: on the % scale 0 is the no-effect control and ±100 the full control effect
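Secreted IL-1B measured by AlphaLISA bead assay after 16 h compound exposure of THP-1 cells; compounds (final up to 57.5 uM) added 1 h before LPS (250 ng/mL) and ATP (1.25 mM) stimulation; lower signal means less secretion.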
DT40 TDP1 CPT: DT40-hTDP1 cell growth loss with CPT. chicken DT40 Tdp1-/-;hTDP1 cells + 20 nM CPT, ATP luminescence, 48 h. Potency, µM (series often up to 46.2 µM), for the others: top-dose activity change, negative = growth inhibition, most hits filed as inhibitors. hit rate 12% among 420,000. AID 686979; further: potency means the concentration at half of the fitted maximal effect; on the % scale 0 is the no-effect control and ±100 the full control effect; nearly all actives have a fitted effect of over 55% in size
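Chicken DT40 Tdp1-/- cells complemented with human TDP1, 400 cells/well, exposed to compounds plus 20 nM camptothecin for at least 48 h at 37 C; viability read as ATP content by CellTiter-Glo luminescence.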
TGFb inhibitor: TGF-b pathway inhibition | Potency, µM (highest dose often 46.1 µM), without a hit: at the highest dose activity, negative = inhibition, actives largely listed as inhibitors | hit rate 1.2% among 410,000 | AID 588855 | HepG2 CAGA-GFP TGF-b/SMAD3 reporter, GFP fluorescence, 18 h; TGF-beta stimulated, 500 pg/mL final; further: potency means the concentration at half of the fitted maximal effect; on the % scale 0 is the no-effect control and ±100 the full control effect; nearly all actives have a fitted effect of over 65% in size
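HEPG2 CAGA-GFP, 1000 cells/well; 2 h settle, 37 C; cpd via pin tool; TGF-b 500 pg/mL final; 18 h, 37 C; GFP imaging ex488/em500-530; %Activity normalised to -TGF-b and +DMSO controls; CRC fit, curve class.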
Active calls of the source: *; ? = inconclusive; . = no result shown; ! = not confirmed by another sample. Shown are actives, neighbours in structure and some others; about 19% of the full set was active somewhere. Unless noted, the call rests on the fitted dose curve; in most records, active means well fitted curve in the direction sought with a large enough effect; inconclusive means small, poorly fitted or top-dose-only effect, or another doubt; inactive means no such curve, though single readings can be large; an effect the other way counts as inactive or inconclusive.

SMILES | TDP1 cell noCPT | HepG2 tox | S-ASM inh | IL-1B inflam inh | DT40 TDP1 CPT | TGFb inhibitor
COC(=O)C1=C(C)NC(C)=C([N+](=O)[O-])C1c1ccccc1C(F)(F)F (stereo unspecified) | 12µM*! | -14% | -27% | -12 | 17µM* | -7%
Cc1cccc(NC(=O)N2CCC(CN3CCCCCC3)CC2)c1C | ? | -33% | . | . | ? | 0%
CCOC(=O)N1CCN(c2ncnc3c2[nH]c2ccc(OC)cc23)CC1 | 23µM* | -4% | 157% | 0 | ? | -2%
COc1cccc(NC(=O)Cn2c(=O)n(-c3ccccc3)c(=O)c3sccc32)c1 | 13µM* | -14% | -3% | -4 | ? | -27%
CCc1ccc2nc(N(CCCN(C)C)C(=O)c3ccc(S(=O)(=O)N4CCCC4)cc3)sc2c1 | ? | -25% | -5% | -13 | ? | -28%
Fc1ccccc1-c1n[nH]c(=S)n1CC1CCCO1 (stereo unspecified) | -3% | 0% | 0% | 4 | 3% | 6%
CCOC(=O)CNC(=O)CSc1nc(-c2ccccc2)ns1 | ? | 0% | 0% | 12 | ? | -16%
COc1cc(/C=N/NC(=O)c2cnn3c(C)cc(-c4ccccc4)nc23)ccc1O | 16µM* | 8% | -7% | -57* | 23µM* | 11%
CC(C)(C)Nc1nc(Cl)nc(N(C#N)CN2C(=O)c3ccccc3S2(=O)=O)n1 | ? | -16% | -1% | -101* | ? | ?
COc1ccc(CNC(=O)CN2C(=O)CSc3ccc(S(=O)(=O)N(C)C)cc32)cc1 | -29% | -16% | . | . | -24% | ?
CCCCCN=c1ccn(Cc2ccccc2)c2ccccc12 | 2.1µM* | . | . | . | 2.7µM* | .
CC1(c2ccc3ccccc3c2)NC(=O)N(CC(=O)Nc2ncccc2O)C1=O (stereo unspecified) | 14% | -3% | 1% | -21 | -13% | 13%
C=CCN(CC(=O)NC1CCS(=O)(=O)C1)S(=O)(=O)c1ccccc1C(F)(F)F (stereo unspecified) | -4% | 2% | 0% | 16 | -12% | 5%
COc1ccc(Cl)cc1S(=O)(=O)N1CCC(C(=O)NCc2ccccn2)CC1 | ? | -2% | 7% | -3 | 4% | 0%
CCCCCn1c(=O)[nH]c2cc(C(=O)N3CCN(c4ccccc4F)CC3)ccc2c1=O | 15µM* | -18% | -1% | 28 | ? | -1%
CCOC(=O)N1CCN(C(=O)C[C@@H]2C[C@@]3(C(=O)OC)CCCCC=C3N(Cc3ccc(Cl)cc3Cl)C2=O)CC1 | 12µM* | . | . | . | 21µM* | .
Cc1ccc(S(=O)(=O)c2cnc(SCC(=O)Nc3cccc(Cl)c3)nc2N)cc1C | 23µM* | -3% | . | . | ? | ?
CCCCNC(=O)C[C@@H]1C[C@@]2(C(=O)OC)CCCCC=C2N(Cc2ccco2)C1=O | ? | . | . | 25 | ? | .
Cc1ccc(-c2nc(SCC(=O)NCC3CCCO3)c(-c3ccc(Cl)cc3)[nH]2)cc1 (stereo unspecified) | 21µM* | -17% | -3% | ? | ? | ?
COc1cc(C(=O)N2CCN(CCc3ccccn3)CC2)cc(OC)c1OC | -18% | -1% | . | . | 3% | 10%
COc1ccccc1OCC(=O)NNC(=O)C1CCN(c2ncnc3sc(C)c(C)c23)CC1 | 13µM* | -13% | 3% | -7 | ? | ?
O=C(C1=NOC2(C1)C(=O)Nc1ccccc12)N1CCOCC1 (stereo unspecified) | -14% | . | . | 15 | -1% | .
C=CCn1c(SCC(=O)Nc2sccc2C(N)=O)nc2ccc(Cl)cc2c1=O | 16µM* | -24% | -4% | -6 | 15µM* | -17%
Cc1nn(-c2ccccc2)c2c1N(CCCC(=O)NC(C)c1ccccc1)C(=O)CS2 (stereo unspecified) | ? | -16% | . | . | 15µM* | ?
CCc1ccc(C2C(C#N)=C(N)C(C#N)(C#N)C3=CCC(C(C)(C)C)CC32)cc1 (stereo unspecified) | 15µM* | -109% | 2% | -58* | ? | ?
SMILES | TDP1 cell noCPT | HepG2 tox | S-ASM inh | IL-1B inflam inh | DT40 TDP1 CPT | TGFb inhibitor
NC(Cc1ccc(F)cc1)c1csc(Nc2ccc(S(N)(=O)=O)cc2)n1 (stereo unspecified) | ? | -34% | . | -15 | ? | -20%
CN(CC(O)CON=C1c2ccccc2-c2ccccc21)S(=O)(=O)c1ccc(Br)cc1 (stereo unspecified) | ? | -75% | . | ? | 16µM* | ?
Cc1ccc(Cl)cc1N1CCN(C(=O)c2ccc3c(c2)CCN3S(=O)(=O)c2ccccc2)CC1 | 10µM* | 6% | . | . | 9.2µM* | 22%
CC(C)Cn1c(=O)c(C(=O)N/N=C/c2cccc(F)c2)c(O)c2ccccc21 | 0.33µM* | -6% | -10% | 21 | 2.9µM* | -18%
COc1cc2sc(-c3ccc(S(C)(=O)=O)cc3)c(C(=O)NCCCCO)c2cc1OC | -6% | 2% | 96% | -12 | 5% | -4%
O=C(NCc1cccnc1)c1nc(-c2ccc(C(F)(F)F)cc2)no1 | 13µM* | -17% | -2% | 8 | 15µM* | -21%
C[C@@]12C(=O)N(Cc3ccc(F)cc3)CC(=O)N1[C@H]1c3cc(Cl)ccc3OC[C@@H]1[C@@H]2c1ccccc1 | 18µM* | -14% | -1% | ? | 23µM* | ?
COc1cccc(Nc2sc(C(=O)c3ccc(Cl)cc3)c(N)c2C(=O)NCc2ccc(C)cc2)c1 | 4.6µM* | -27% | . | . | 2.9µM* | 13µM*
CN(CC(=O)NNC(=O)CNC(=O)c1ccccc1F)S(=O)(=O)c1ccc(Cl)cc1 | -1% | 2% | 0% | 0 | -5% | 2%
O=C1SC(SCc2ccccc2)=N/C1=C\c1ccc(C(=O)O)cc1 | -9% | 3% | 8% | -58* | 27% | -1%
O=Nc1c2ccc[nH]c-2c2ccc([N+](=O)[O-])cc12 | ? | 1% | 0% | ? | -10% | -13%
CCc1ccc(NC(=O)c2sc(-n3nc(C)c(Cc4ccc(OC)cc4)c3C)nc2C)cc1 | -14% | 2% | . | . | -11% | -8%
CN(CC(=O)Nc1ccc(Cl)c(C(F)(F)F)c1)C(=O)c1cccnc1Sc1ccccc1 | ? | -33% | -13% | 32 | ? | ?
O=C(Nc1cccc(-c2cccc(Cl)c2)c1)C1CCN(Cc2ccccn2)CC1 | 26µM* | -21% | -2% | -74* | ? | ?
CN(CC(=O)Nc1ccc(Cl)c(C(F)(F)F)c1)C(=O)c1cc(-c2ccncc2)nc2ccccc12 | 18µM* | 24% | ? | -96* | ? | 2%
CCCC(=O)N1CCC1(C)C(=O)NS(=O)(=O)c1cc(C)ccc1F (stereo unspecified) | -14% | 1% | . | -3 | -16% | 2%
O=C(N/N=C\c1ccc([N+](=O)[O-])o1)c1cncc(Br)c1 | 6.5µM* | -113% | -2% | -79* | 4.6µM* | ?
